AMA1 RON2 block = AMA1-RON2 (P. falciparum) interaction inhibition; AlphaScreen AMA1-biotinylated RON2 peptide binding; Potency, µM (titrated, usually from 58.2 µM), for the others: at the top dose activity change, negative = inhibition, most hits filed as inhibitors; 360,000 compounds, 0.2% hits;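 also: potency is read from the fitted curve at half-maximal effect; 0% = vehicle wells and -100% = peptide control; nearly all actives have a fitted effect of over 45% in size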
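AMA1 (3D7) with his tag at 25 nM final met compounds first, then biotinylated RON2 peptide at 25 nM; detection used donor plus acceptor beads, 10 µg/mL apiece, read by AlphaScreen after 30 min at room temperature.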
AmpC detergent = blocks E. coli AmpC beta-lactamase in detergent assay | 370,000 compounds, 0.041% hits | AmpC hydrolysis of nitrocefin, absorbance 480 nm, 0.01% Triton | P00811 | AID 485294 | Potency, µM (highest dose often 114 µM), without a hit: top-dose activity change, negative = inhibition, usual class: inhibitors;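 also: potency is read from the fitted curve at half-maximal effect; 0% = no-compound wells and -100% = no-enzyme wells; nearly all actives have a fitted effect of over 25% in size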
Target sequence (P00811 whole entry, looked up): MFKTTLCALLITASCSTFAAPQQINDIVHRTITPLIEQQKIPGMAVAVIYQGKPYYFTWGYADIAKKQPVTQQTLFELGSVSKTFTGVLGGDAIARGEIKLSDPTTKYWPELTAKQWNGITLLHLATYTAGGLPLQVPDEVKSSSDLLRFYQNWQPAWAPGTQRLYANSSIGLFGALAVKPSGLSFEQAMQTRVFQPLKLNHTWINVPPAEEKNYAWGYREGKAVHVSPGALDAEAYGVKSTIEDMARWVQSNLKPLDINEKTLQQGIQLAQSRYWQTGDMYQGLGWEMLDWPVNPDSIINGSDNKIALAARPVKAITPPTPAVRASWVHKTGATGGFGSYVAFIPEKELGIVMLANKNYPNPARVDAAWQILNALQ
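20 mM phosphate pH 7.0 + 0.01% (detergent screen) or 0.0001% Triton X-100; 5.3 nM AmpC reagent; cpd preinc 15 min RT; nitrocefin (800 uM stock) to start; A480 q20 s × 4 min; Activity was normalised to no-enzyme and no-compound control wells.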
Shiga inhibitor = blocks Shiga toxin action in Vero cells | Vero cells, Shiga toxin protein synthesis inhibition reporter | inhibition, % at 38.7 µM | 290,000 compounds, 9.2% hits | AID 2315; in the data active = inhibition mostly above about 28%, no sharp cut-off; inactive = mostly below about 43%; also: 0% is about no effect
SARS PLP yeast = blocks SARS-CoV papain-like protease in a yeast assay. S. cerevisiae expressing SARS-CoV PLpro, growth rescue. Potency, µM (doses to about 32.9 µM), without a hit: at the top dose activity, positive = growth rescue, hits mostly activators. 330,000 compounds, 0.19% hits. AID 485353; calls by dose curve; also: potency is read from the fitted curve at half-maximal effect; 0% is about no effect; nearly all actives have a fitted effect of over 55% in size
AmpC no deterg = AmpC beta-lactamase inhibition without detergent; AmpC nitrocefin hydrolysis, absorbance 480 nm, 0.0001% Triton; Potency, µM (top dose mostly 57.1 µM), for inactives: at the highest dose activity change, negative = inhibition, hits mostly inhibitors; 330,000 compounds, 0.52% hits; AID 485341;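 also: potency is read from the fitted curve at half-maximal effect; plate controls were no compound for no effect and no enzyme for full effect; nearly all actives have a fitted effect of over 20% in size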
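20 mM phosphate pH 7.0 + 0.01% (detergent screen) or 0.0001% Triton X-100; 5.3 nM AmpC reagent; cpd preinc 15 min RT; nitrocefin (800 uM stock) to start; A480 q20 s × 4 min; Activity was normalised to no-enzyme and no-compound control wells.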
CHX counter = counter-screen hit for Shiga toxin inhibitors, cycloheximide. cell reporter, cycloheximide protein synthesis inhibition counterscreen. max response, %. 300,000 compounds, 12% hits; in the data active = max response mostly above about 13%, no sharp cut-off; inactive = mostly below about 14%; also: read at 38.3 µM for the half of the compounds with a filed dose; 0% is about no effect
* marks the source's active call; other numbers are inactive results; [ ] = another dose, or the depositor's remark. Many of the other results were omitted from the sample, so hits are more common in it than they were. Unless noted, calls follow the shape of the dose curve; as a rule, active = well fitted curve in the direction sought with a large enough effect; inconclusive = small, poorly fitted or top-dose-only effect, or another doubt; inactive = no such curve, though single readings can be large; an effect the other way counts as inactive or inconclusive.

Screening COc1cccc(/C=C/C(=O)c2ccc(NC3=NCCCS3)cc2)c1 returned AMA1 RON2 block -5%, AmpC detergent -14%, Shiga inhibitor 54, SARS PLP yeast 0%, AmpC no deterg -44% and CHX counter 18.
For CCN=C1Cn2c(nc3scc(-c4ccccc4)c3c2=O)CN1CC the results were AMA1 RON2 block 55%, AmpC detergent -5%, Shiga inhibitor -10, SARS PLP yeast 4%, AmpC no deterg -15% and CHX counter -2.
Screening N#Cc1ccccc1Cn1c(=O)n(-c2ccccc2)c(=O)c2c3c(sc21)CCC3 returned AmpC detergent 21%.
`COc1ccc2cc(C(=O)Nc3ccccc3)sc(=O)c2c1OC` gave AMA1 RON2 block -10%, AmpC detergent 1%, Shiga inhibitor 34*, SARS PLP yeast -2%, AmpC no deterg -27% and CHX counter 43*.
COc1cc(C)c(NC(c2ccccc2)c2ccccc2)cc1OC was read as AMA1 RON2 block 35µM*, AmpC detergent -6%, Shiga inhibitor -6, SARS PLP yeast -5%, AmpC no deterg -6% and CHX counter -3.
`COc1ccc(-c2cc(C(=O)N3CCN(c4ccc(F)cc4)CC3)no2)cc1OC` gave AMA1 RON2 block -4%, AmpC detergent 5%, Shiga inhibitor -5, SARS PLP yeast 1%, AmpC no deterg 23% and CHX counter 1.
CCN(CC)S(=O)(=O)c1cccc(C(=O)Nc2cc(C)cc(C)c2)c1 was read as AMA1 RON2 block -12%, AmpC detergent -1%, Shiga inhibitor 39*, SARS PLP yeast 0%, AmpC no deterg -16% and CHX counter 17*.
Screening Nc1cc(-c2ccc(Br)cc2)[nH]n1 returned AMA1 RON2 block -10%, AmpC detergent inconclusive, Shiga inhibitor 25, SARS PLP yeast -12%, AmpC no deterg -33% and CHX counter 11*.
Screening O=C1CC(c2ccccc2)CC(O)=C1C=Nc1ccccc1O (centres undefined) returned AMA1 RON2 block 76%, AmpC detergent -3%, Shiga inhibitor 32, SARS PLP yeast -2%, AmpC no deterg -24% and CHX counter 23*.
Screening O=C(CSc1nc2ncc(Cl)cc2[nH]1)N1CCOCC1 returned AMA1 RON2 block -11%, SARS PLP yeast 6% and AmpC no deterg -13%.
For CCc1cc(C(=O)Cc2nc3ccccc3[nH]2)c(O)cc1O the results were AMA1 RON2 block 75%, AmpC detergent inconclusive, Shiga inhibitor 143*, SARS PLP yeast 1%, AmpC no deterg inconclusive and CHX counter 40*.
Screening CC(=O)N1C(=O)C2(C(C#N)=C(N)Oc3cc(C)oc(=O)c32)c2ccccc21 (centres undefined) returned AMA1 RON2 block 0%, AmpC detergent -12%, Shiga inhibitor -6, SARS PLP yeast 3%, AmpC no deterg -23% and CHX counter -1.
For COC(=O)C(C)N1C(=O)S/C(=C/c2cc(C)n(-c3ccccn3)c2C)C1=O (centres undefined) the results were AMA1 RON2 block -15%, AmpC detergent inconclusive, Shiga inhibitor 57, SARS PLP yeast 10%, AmpC no deterg 54% and CHX counter 50*.
Screening CCOc1ccc2nc(NC(=O)/C=C/c3ccc4c(c3)OCO4)sc2c1 returned AMA1 RON2 block -12%, AmpC detergent -12%, Shiga inhibitor -11, SARS PLP yeast 17%, AmpC no deterg -7% and CHX counter -2.
`Cc1ccc(Nc2ccc3nonc3c2[N+](=O)[O-])cc1` gave AMA1 RON2 block -9%, AmpC detergent 6%, Shiga inhibitor 30, SARS PLP yeast 0%, AmpC no deterg -19% and CHX counter -8.
Screening Cc1ccc(C(=O)CSc2cc(C)nc(SCC(=O)c3ccccc3)n2)cc1 returned AMA1 RON2 block 19%, AmpC detergent -11%, Shiga inhibitor -19, SARS PLP yeast -6%, AmpC no deterg -9% and CHX counter -4.
